Compound activity deposited in PubChem by National Center for Advancing Translational Sciences (NCATS).
NS1 function inh: influenza NS1 inhibition; actives 0.4% (n = 270,000); Potency, µM (titrated, usually from 46.1 µM); further: actives are rising curves; nearly all actives have a fitted effect of over 50% in size
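Growth recovery, yeast-based: influenza A NS1 expressed in S. cerevisiae causes slow growth, and suppressors are detected by OD600. The parent strain without NS1 is used as positive control.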
Pf growth 96h: inhibits malaria parasite growth, 96 h | P. falciparum luciferase reporter growth, 96 h | Potency, µM (highest dose often 28.7 µM), actives largely listed as inhibitors | actives 6.9% (n = 320,000); active means well fitted inhibition curve with a large enough effect; inconclusive means small, poorly fitted or top-dose-only effect, or another doubt; inactive means no such curve, though single readings can be large or run the other way
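Infected RBCs, 2% Hct / 0.05% parasitemia final; luciferase-reporter P. falciparum; cpd 96 h, 37 C, 5% CO2; luciferase detection reagent; luminescence.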
SARS PLP yeast: SARS-CoV PLP inhibition in yeast; actives 0.19% (n = 330,000); AID 485353; Potency, µM (highest dose often 32.9 µM), usual class: activators; S. cerevisiae expressing SARS-CoV PLpro, growth rescue; further: nearly all actives have a fitted effect of over 55% in size
Pf growth 48h: inhibits P. falciparum growth in the first generation, 48 h; actives 5.9% (n = 310,000); Potency, µM (highest dose often 28.7 µM), hits mostly inhibitors; P. falciparum luciferase growth in erythrocytes, 48 h; active means well fitted inhibition curve with a large enough effect; inconclusive means small, poorly fitted or top-dose-only effect, or another doubt; inactive means no such curve, though single readings can be large or run the other way
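Luminescence readout; reporter = integrated firefly luciferase in P. falciparum. RBC culture at 2% hematocrit, 0.1% parasitemia final, 37 C/5% CO2; decreased signal taken as growth inhibition.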
Numbers stand for hits; . = inactive; ? = inconclusive; / = not tested or not shown; [ ] = dose if it differs, or a comment. A selection: hits, their analogues and other compounds. The true share with any hit is near 10%. Unless noted, the call rests on the fitted dose curve.

SMILES | NS1 function inh | Pf growth 96h | SARS PLP yeast | Pf growth 48h
COc1ccc(NC(=O)N2CCc3ccccc3C2)c(OC)c1 | . | . | . | .
CCCCN1C(=S)SC(C)(C)C1/[N+]([O-])=C/c1ccc(S(=O)(=O)NC)cc1 (stereo not drawn) | . | ? | . | .
CCOC(=O)c1ccccc1NC(=O)C1CCN(c2ncnc3sc(C)c(C)c23)CC1 | / | . | / | 10µM
Oc1ccc(Cl)cc1-c1cc(-c2ccccc2)n[nH]1 | . | . | . | 7.4µM
CCN(CC(=O)Nc1ccc(OC)cc1)C(=O)Cc1coc2cc(C)c(C)cc12 | / | ? | . | ?
COc1ccc(/C=C2/C(=O)N(c3ccccc3)N=C2C)cc1OC | ? | . | . | .
N#Cc1ccc(NC(=O)Cn2cnc(S(=O)(=O)N3CCc4ccccc43)c2)cc1 | . | 11.7µM | . | .
O=C(c1cccc(S(=O)(=O)N2CCN(c3ccccc3)CC2)c1)N1CCN(c2ccccc2O)CC1 | / | ? | . | 10.4µM
CCO/C(C)=N/n1c2nc3ccccc3nc2c2c(=O)n(Cc3ccccc3Cl)c(C)nc21 | . | ? | . | 0.74µM
CCN(C(=O)CCN1C(=O)/C(=C/c2ccccc2)SC1=S)C1CCS(=O)(=O)C1 (stereo not drawn) | . | 7.4µM | . | 13µM
Cc1c(C(c2cccc(Br)c2)c2c(C)n(C)n(-c3ccccc3)c2=O)c(=O)n(-c2ccccc2)n1C | . | . | . | ?
CCOC(=O)c1c(NC(=O)C(F)(OC)C(F)(F)F)sc(C(=O)N2CCCCC2)c1C (stereo not drawn) | . | . | . | 12µM
Cn1ncc2c(c(SCc3ccc(Cl)cc3Cl)nn2C)c1=O | . | ? | . | 7.4µM
CCOc1ccccc1OCC(=O)Nc1ccc(N2CCOCC2)cc1N1CCOCC1 | / | . | . | ?
CC(=O)N1CCc2cc(S(=O)(=O)NC(CC(C)C)C(=O)Nc3cc(C(=O)O)ccc3C)ccc21 (stereo not drawn) | . | 0.294µM | ? | .
Cc1c(OC(C)C(=O)NCc2ccncc2)ccc2c3c(c(=O)oc12)CCC3 (stereo not drawn) | . | 9.28µM | . | ?
CC(=O)NC1(C(F)(F)F)C(=O)Nc2c1c(=O)[nH]c(=O)n2-c1ccccc1 (stereo not drawn) | . | . | . | .
Cc1cc(Oc2ccc(C(C)(C)C)cc2)nc(N2CCOCC2)n1 | . | 10µM | . | /
O=C(CSc1nnc(NC(=O)c2ccccc2[N+](=O)[O-])s1)NCC1CCCO1 (stereo not drawn) | . | 13µM | . | .
COc1cc(S(=O)(=O)Nc2ccc3nc(C)sc3c2)ccc1NC(C)=O | / | ? | . | .
O=S(=O)(c1cccc(-c2n[nH]c(=S)n2-c2ccc(OC(F)(F)F)cc2)c1)N1CCOCC1 | / | / | . | /
Cc1c(/C=N/NC(=O)c2cccnc2)c2ccccn2c1C(=O)c1ccc(F)cc1 | . | 5.22µM | . | 9.28µM
CC[C@@](C)(NS(=O)(=O)OCC(Cl)(Cl)Cl)c1ccccc1 | . | . | . | .
C=C(C)CNC(=S)N/N=C/c1ccco1 | . | ? | . | ?
COCCn1c(=O)[nH]c2cc(C(=O)NCc3ccccc3)ccc2c1=O | . | 1.5µM | . | /
SMILES | NS1 function inh | Pf growth 96h | SARS PLP yeast | Pf growth 48h
O=C(CSc1nnc(CNc2ccc(F)cc2)n1Cc1ccccc1)NCc1ccco1 | . | ? | . | ?
COc1ccccc1C1CCN(c2cc(O)ccc2[N+](=O)[O-])CC1 | . | ? | . | ?
COc1ccc(C(=O)Nc2ccnn2C2CCN(C(=O)CCC(F)(F)F)CC2)cc1 | . | . | . | .
Cc1cc(Br)ccc1SCC(=O)OCC(=O)Nc1ccc2[nH]c(=O)[nH]c2c1 | / | . | . | .
CCN(CC)S(=O)(=O)c1ccc(N2CCCC2)c(NC(=O)c2ccc(OC)cc2OC)c1 | / | ? | . | 13µM
C=CCOC(=O)C1=C(C)NC(=O)NC1c1cn(-c2ccccc2)nc1-c1cccs1 (stereo not drawn) | . | ? | . | 15µM
CC1CCC2(CC1)NC(=O)N(CC(=O)Nc1sc3c(c1C(N)=O)CCC3)C2=O (stereo not drawn) | / | . | . | .
CCN(CC)c1cc(C(F)(F)F)nc(-c2ccccn2)n1 | . | ? | . | ?
CC(C)c1ccccc1NC(=O)C1CCCN(C(=O)c2ccc(Cl)cc2)C1 (stereo not drawn) | / | . | . | ?
CCCNS(=O)(=O)c1ccc(NC(=O)c2ccccn2)cc1 | . | 10µM | . | .
Cc1nn(-c2ccccc2)c(C)c1Cc1ccc(O)cc1 | . | . | . | .
Cc1ccc(NC(=O)CSc2ccc(-c3cccnc3)nn2)cc1 | . | ? | . | ?
O=C(CN1C(=O)/C(=C\c2cccc(Br)c2)Oc2ccccc21)NCC1CCCO1 (stereo not drawn) | . | 13.1µM | / | ?
Cc1nn(-c2ccccc2)c2nc(-c3ccccc3)cc(C(=O)N3CCOCC3)c12 | / | 2.1µM | . | .
CNC(=O)c1ccc(NC(=O)C2CCN(S(=O)(=O)c3cccc(C(F)(F)F)c3)CC2)cc1 | / | ? | . | 13.1µM
